# In PubChem BioAssay AID430 (Sanford-Burnham Center for Chemical Genomics, 2006):
# In all, about 63,000 compounds went through this assay and about 1,100 (1.7%) were called active. Cut-off read from the data, not from the text of the source: active = cytotoxicity above about 50%; inactive = the rest. The full list was thinned out, with actives kept by preference. Measured potencies and affinities stand elsewhere.
# Test: HPDE-C7 pancreatic duct cell viability loss – fluorescence, HTS (AID 430);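 note: cells exposed to compound for 48 hours before viability readout; 0% = vehicle and 100% = reference cytotoxic drug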
# Conditions: HPDE-C7 pancreatic duct cells viability, at 10 µM, stronger effect = higher value
row,SMILES,cytotoxicity
1,COc1ccc(CCNc2nc(-c3sc(N)nc3C)cs2)cc1OC,16% (inactive)
2,O=S(=O)(NCCC1=CCCCC1)c1cccc2nsnc12,-4.7% (inactive)
3,Cc1ccc2c(c1)c1c(n2CC(O)Cn2c(C)nc3ccccc32)C(=O)CCC1 (stereo not given),-12.3% (inactive)
4,CCc1ccc2[nH]c(=O)c(CN(Cc3ccc(OC)cc3)Cc3nnnn3CCOC)cc2c1,9.3% (inactive)
5,COC(=O)c1ccc(N2C(=O)CC(NCc3ccccc3)C2=O)cc1 (stereo not given),-3% (inactive)
6,COc1cc(CC(=O)Oc2ccc3c(c2)OCO3)cc(OC)c1OC,28.4% (inactive)
7,CC(=O)c1c(C)cc(C)c(CSc2nc(C)cc(=O)[nH]2)c1C,51.3% (active)
8,C=CCN1C(=O)C2(c3ccccc31)C1CCCC=C1C(C#N)=C(N)C2(C#N)C#N (stereo not given),-22.1% (inactive)
9,Cc1ccc(C(=O)CC(C(=O)O)n2ccc(C)n2)cc1 (stereo not given),4% (inactive)
10,COCCNC(=O)C(c1ccc(Cl)cc1)N(C(=O)CCC(=O)Nc1ccccn1)C1CCCC1 (stereo not given),-1.7% (inactive)
11,CCOCCCNC(=O)CSc1ccccc1,-13.6% (inactive)
12,CCOc1ccccc1NC(=O)CN(c1ccc(C)cc1)S(=O)(=O)c1c(C)n[nH]c1C,52.3% (active)
13,Oc1c(/C=N/c2ncn[nH]2)ccc2ccccc12,54.2% (active)
14,O=C1c2ccccc2-c2onc3ccc(NCCCn4ccnc4)c1c23,20.3% (inactive)
15,O=C1c2ccccc2C(=O)N1CCCc1nc(-c2cccnc2)no1,6.9% (inactive)
16,CC1(C)Cc2noc(N)c2C(C)(C)N1OC(=O)c1ccccc1,-5.7% (inactive)
17,COc1ccccc1-c1cc(C(F)(F)F)nc(N2CCCC2)n1,-25.6% (inactive)
18,COc1ccc(CCNC(=O)CN(C2CCCCC2)S(C)(=O)=O)cc1OC,-1% (inactive)
19,Cc1cc(C)cc(N2CCCn3c2nc2c3c(=O)n(CC(=O)OCc3ccccc3)c(=O)n2C)c1,26.4% (inactive)
20,CCc1cc(=O)oc2cc(C)cc(O)c12,0% (inactive)
21,CCOC(=O)Cn1c(=O)oc2cc(S(=O)(=O)N3CCCc4ccccc43)ccc21,3.6% (inactive)
22,Cc1cc(C(=O)Nc2nnc(C3CCCCC3)s2)cs1,6.3% (inactive)

row,SMILES,cytotoxicity
1,NS(=O)(=O)c1ccc(NC=C2C(=O)OC3(CCCCC3)OC2=O)cc1,6.2% (inactive)
2,CCCCOC(=O)c1ccc(NC(=O)c2ccoc2C)cc1,3.4% (inactive)
3,CCCCOc1ccccc1C1CC(=O)NC2=C1C(=O)CCC2 (stereo not given),71.2% (active)
4,CCOC(=O)c1c(C2CCN(C(=O)OCC)CC2)nc2ccccn12,0% (inactive)
5,CSc1nnc2c(n1)OC(C1CC=C(C)CC1)Nc1ccccc1-2 (stereo not given),2.9% (inactive)
6,Cn1ccnc1Sc1nnnn1-c1ccccc1,-14.7% (inactive)
7,COC(=O)c1ccc(NS(=O)(=O)c2ccc(OC)cc2)cc1,2% (inactive)
8,CC(C)(C)NC(=O)CSc1nnc(C2CC2)n1Cc1ccccc1,-7.8% (inactive)
9,CCN(C(=O)CSc1nnc(Cn2nnc3ccccc32)o1)c1nc(-c2ccccc2)cs1,-7.6% (inactive)
10,Cc1nn(C)c(C)c1S(=O)(=O)N1CCC(C(=O)NC2CCCCCC2)CC1,3.3% (inactive)
11,CCOC(=O)c1sc(NC(=O)c2c(C)nn(Cc3ccccc3)c2C)cc1C,72.7% (active)
12,O=C(CSc1n[nH]c(-c2ccccc2O)n1)N1CCCc2ccccc21,2.3% (inactive)
13,N#Cc1nc(-c2ccc(OCc3ccccc3)cc2)oc1NCc1cccnc1,0.6% (inactive)
14,Cc1cccc(CN2CCN(C(c3ccccc3)c3ccc(Cl)cc3)CC2)c1 (stereo not given),95.1% (active)
15,O=C(Oc1ccccc1C(=O)N1CCOCC1)c1ccc(Br)cc1,-14.1% (inactive)
16,O=C(COc1cccc(NC(=O)c2ccco2)c1)c1ccc(F)cc1,-13.8% (inactive)
17,Cc1nnc2sc(-c3cc4ccccc4o3)nn12,5.6% (inactive)
18,Cc1cc(C)c2ccc(C)[n+]([O-])c2c1O,-4.9% (inactive)
19,CCc1oc2ccccc2c1C(=O)CCN1CCCCC1,-17.7% (inactive)
20,O=C(COc1ccc(-c2nnco2)cc1)N1CCN(S(=O)(=O)c2ccccc2)CC1,-13% (inactive)
21,CCn1c(COc2ccccc2C)nnc1SCC(=O)N1CCC(C)CC1,-9.2% (inactive)
22,COc1ccc(CN2CN(C(C)C)CSC2=S)cc1,50.5% (active)

row,SMILES,cytotoxicity
1,COc1cccc(-c2nc(NCC3CCCO3)c3ccccc3n2)c1O (stereo not given),52.2% (active)
2,CCCN1Cc2cccc(C(N)=O)c2C1=O,-14.7% (inactive)
3,COc1cccc(C2/C(=C(\O)c3ccc(OC)c(OC)c3)C(=O)C(=O)N2c2cc(C)on2)c1 (stereo not given),20.9% (inactive)
4,Cc1ccc(C2NC(=O)c3ccccc3N2)s1 (stereo not given),55.9% (active)
5,N#Cc1c(NC(=O)Cn2c(=O)oc3ccccc32)oc(-c2ccccc2)c1-c1ccccc1,72% (active)
6,Cc1cc(NC(=O)Cn2cc(C(F)(F)F)cc(Cl)c2=O)no1,4.3% (inactive)
7,Cc1cc(C)n(-c2nnc(C)n2/N=C/c2cc(Br)ccc2OCc2ccccc2)n1,57.6% (active)
8,CCCOc1ccc(S(=O)(=O)NCCN2CCOCC2)c2ccccc12,-13.1% (inactive)
9,Cc1cccc(-c2nnc(-c3ccc(N)cc3)o2)c1,-2% (inactive)
10,O=C(CSc1nnc(Cc2cc(=O)[nH]c(=O)[nH]2)n1-c1ccccc1)N1CCCC1,-9.2% (inactive)
11,CC(=O)Nc1ccc(C)cc1NC(C)=O,-3.9% (inactive)
12,O=C(CSc1nnc(C2COc3ccccc3O2)o1)N1CCCc2ccccc21 (stereo not given),-5.7% (inactive)
13,OC(COc1ccccc1)CN1C2=NCCCN2c2ccccc21 (stereo not given),4.3% (inactive)
14,Cc1ccc2cc3c(nc2c1)N(Cc1ccco1)CC3,-15.5% (inactive)
15,O=C(c1cccc(COc2ccc(Cl)cc2Cl)c1)N1CCN(c2ccccn2)CC1,77.5% (active)
16,Cc1sc2ncn3ncnc3c2c1C,4.8% (inactive)
17,Cc1nc(NC(=O)c2cc3c(s2)CCCCC3)sc1C(=O)N(C)C,-7% (inactive)
18,CCC1CCCCN1C(=O)CSc1nnc(-c2ccc(Cl)cc2)o1 (stereo not given),1.2% (inactive)
19,O=C(c1cc(Cl)ccc1Cl)N1CCN(c2ccccn2)CC1,5.9% (inactive)
20,CCOC(=O)c1c(C)oc2ccc(NS(=O)(=O)c3ccc4c5c(cccc35)C(=O)N4)cc12,64.4% (active)
21,CC12CC(NC(=O)N1c1cccc(C(=O)NCc3ccc4c(c3)OCO4)c1)c1cc(Cl)ccc1O2 (stereo not given),27.3% (inactive)
